Test results: ChEMBL document CHEMBL4513135, “CO-ADD screening of IQOG CSIS (Spain) compounds”
Results with a measured potency or affinity are listed apart.

Columns and labels:
Staphylococcus aureus = settings: Concentration 32 ug.mL-1; ASSAY_TEST Inhibition of Bacterial Growth; detection method Absorption (OD600); MEDIA CAMHB; plate type 384well; NBS; CORNING #3640; time 18 hr
Escherichia coli = settings: Concentration 32 ug.mL-1; ASSAY_TEST Inhibition of Bacterial Growth; detection method Absorption (OD600); MEDIA CAMHB; plate type 384well; NBS; CORNING #3640; time 18 hr

SMILES	Inhibition (Staphylococcus aureus) [%]	Inhibition (Escherichia coli) [%]
O=C1OC(c2ccccc2)=NC12CC2c1ccc([N+](=O)[O-])cc1 (stereo not drawn)	9.12	5.57
N#CC1(Br)C(=NBr)Oc2c(ccc3ccccc23)C1c1ccccc1[N+](=O)[O-] (stereo not drawn)	52.21	-16.66
N#Cc1cccnc1N	27.07	-3.89
C#CCNc1cccc(F)n1	34.2	-22.48
CC(=O)Oc1ccc(C=C2N=C(c3ccccc3)OC2=O)c(OC(C)=O)c1	7.39	7.35
O=C(N/N=C/c1c[nH]c2ccccc12)c1cc2ccccc2[nH]1	11.07	9.94
Cn1c(CO)cc2cc(OCCCC3CCN(Cc4ccccc4)CC3)ccc21	7.02	-17.9
Nc1n[nH]c2c1C(c1ccccc1)CC(=O)N2 (stereo not drawn)	40.09	-4.9
Cc1ccc(C=C2N=C(c3ccccc3)OC2=O)cc1	7.55	3.61
Cl.NNN1CCc2ccccc21	25.31	10.83
COc1cc(Br)c(C=O)cc1OC	28.77	5
N#CC1=C(N)Oc2ccc3ccccc3c2C1c1ccccc1[N+](=O)[O-] (stereo not drawn)	40.78	-6.45
COc1cccc(-c2c(C#N)c(=O)oc3c2ccc2ccccc23)c1	13.24	14.42
CC(=O)NC(=Cc1ccccc1)C(=O)O	13.69	10.22
COc1ccc(C2C(C#N)=C(N)Oc3c2ccc2ccccc32)c(OC)c1 (stereo not drawn)	5.1	0.79
O=Cc1ccc(OCCO[N+](=O)[O-])cc1	6.78	18.31
Cc1[nH]nc2c1C(c1ccc(O)c(O)c1)C(C#N)=C(N)O2 (stereo not drawn)	9.09	8.02

SMILES	Inhibition (Staphylococcus aureus) [%]	Inhibition (Escherichia coli) [%]
COC1=C(C#N)C(c2ccccc2)C(C=O)=C(Cl)N1 (stereo not drawn)	40.42	-6.81
N#Cc1cc(C#N)c(N2CCC(O)CC2)nc1N	5.78	-26.11
COc1ccc2c(c1)cc(CN)n2C	13.26	5.66
N#Cc1c(N)nc(NCc2ccccc2)c(C#N)c1-c1ccccc1	-2.03	-5.8
CCCC(=O)NCc1c(-c2ccc(Cl)cc2)nc2ccccn12	11.89	8.99
CCOC(=O)C1=C(C)OC(N)=C(C#N)C1c1ccc(OC)cc1 (stereo not drawn)	9.52	-2.05
c1ccc(CNc2ncnc3c2cnn3-c2ccccc2)cc1	7.54	6.64
CC(C)(C)OC(=O)Nc1ccccn1	38.41	-0.38
COC(=O)C(C#N)=Cc1ccccc1	23.27	9.25
Cl.NC1(C(=O)O)CC1c1ccccc1 (stereo not drawn)	12.81	11.66
C#CCNC(=O)c1cc2cc(OCCCC3CCN(Cc4ccccc4)CC3)ccc2[nH]1	18.56	-12.4
CN1C/C(=C\Br)n2c1c(C#N)cc(C#N)c2=O	16.92	-11.76
O=C(Cc1c[nH]c2ccccc12)N/N=C/c1ccco1	4.9	-3.66
COc1ccc(-c2cc(-c3cc4c(C)cc(C)cc4nc3Cl)cc(=O)[nH]2)cc1	21.85	-16.03
CC1Cc2c(Br)nc3nc4c(c(N)c3c2NC1=O)CCCC4 (stereo not drawn)	27.55	-12.78
C/C(Cc1ccccc1)=N/NC(=O)c1c[nH]c2ccc(O)cc12	7.12	8.13
N#CC1(Br)C(=NBr)Oc2c(ccc3ccccc23)C1c1cccc([N+](=O)[O-])c1 (stereo not drawn)	34.66	-14.11
